About 79,000 compounds went through this panel and 15% of them were active in at least one assay; those are over-represented in the sample as a whole. Activity calls are given as the source filed them. Cut-off read from the data, not from the text of the source: active = growth inhibition above about 70%; inactive = the rest.
How the values were obtained:
[1] = NCI Yeast Anticancer Drug Screen. Data for the rad52 strain (AID 147);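 note: 0% = growth of vehicle-treated control cultures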; details: S. cerevisiae rad52 mutant growth inhibition, stronger effect = higher value
Method in brief: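 Yeast strain carrying a DNA damage repair alteration was exposed to test compounds. Growth inhibition was measured relative to vehicle-treated controls.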

[2] = NCI Yeast Anticancer Drug Screen. Data for the wt1 strain (AID 149);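 note: 0% = growth of vehicle-treated wt1 cultures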; details: S. cerevisiae wt1 strain (SPY 50644) growth inhibition, stronger effect = higher value
Method in brief: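 Compounds are added to wt1 yeast cultures. Growth is then measured. Inhibition is expressed relative to vehicle-treated controls.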

[3] = NCI Yeast Anticancer Drug Screen. Data for the rad50EPP+ strain (AID 151);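 note: 0% = growth of vehicle-treated control cultures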; details: S. cerevisiae rad50 mutant strain, stronger effect = higher value
Method in brief: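 Yeast strain carrying rad50 alteration (rad50EPP+) exposed to compounds; growth inhibition measured relative to vehicle-treated controls.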

[4] = NCI Yeast Anticancer Drug Screen. Data for the mgt1 strain (AID 153); details: S. cerevisiae mgt1 mutant growth inhibition, stronger effect = higher value
Method in brief: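 Yeast mgt1 strain (DNA repair/cell-cycle alteration panel) exposed to compounds; growth inhibition measured relative to vehicle-treated controls.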

[5] = NCI Yeast Anticancer Drug Screen. Data for the rad50 strain (AID 155);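 note: 0% = growth of vehicle-only cultures of the same strain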; details: S. cerevisiae rad50 strain growth inhibition, stronger effect = higher value
Method in brief: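 Inhibition values express reduced yeast growth in compound-treated cultures relative to vehicle-treated controls.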

[6] = NCI Yeast Anticancer Drug Screen. Data for the mec2-1 strain (AID 157); details: S. cerevisiae mec2-1 strain, stronger effect = higher value
Method in brief: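 mec2-1 yeast strain, carrying an alteration in DNA damage repair or cell cycle control, was exposed to compounds; growth inhibition was measured relative to vehicle-treated controls.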

[7] = NCI Yeast Anticancer Drug Screen. Data for the rad14 strain (AID 159);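 note: 0% = growth of vehicle-treated control cultures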; details: S. cerevisiae rad14 strain growth inhibition, stronger effect = higher value
Method in brief: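 A mutant yeast strain defective in DNA damage repair is treated with compound; inhibition of its growth is scored against untreated, vehicle-exposed cultures.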

[8] = NCI Yeast Anticancer Drug Screen. Data for the sgs1 mgt1 strain (AID 161);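 note: 0% = growth of cultures given vehicle only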; details: S. cerevisiae sgs1 mgt1 strain, stronger effect = higher value
Method in brief: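 Yeast cells carrying a defined DNA-repair defect were exposed to test compounds. Growth inhibition was measured relative to vehicle-treated controls.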

[9] = NCI Yeast Anticancer Drug Screen. Data for the CLN2oe strain (AID 163);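 note: 0% = growth of vehicle-only control cultures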; details: S. cerevisiae CLN2oe strain, stronger effect = higher value
Method in brief: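 Yeast cells carrying a defined cell-cycle control alteration were exposed to test compounds. Growth inhibition was scored against vehicle-treated control cultures.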

[10] = NCI Yeast Anticancer Drug Screen. Data for the cln2 rad14 strain (AID 165);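 note: 0% = growth equal to vehicle treated cultures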; details: S. cerevisiae cln2 rad14 strain, stronger effect = higher value
Method in brief: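 Yeast carrying cln2 and rad14 alterations (cell cycle control and DNA damage repair) were exposed to compounds. Growth inhibition was measured against vehicle-treated controls.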

[11] = NCI Yeast Anticancer Drug Screen. Data for the bub3 strain (AID 167); details: S. cerevisiae bub3 mutant strain, stronger effect = higher value
Method in brief: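 Steps: expose the mutant yeast strain to compound; grow alongside vehicle-treated cultures; measure growth; express inhibition against the vehicle cultures.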

[12] = NCI Yeast Anticancer Drug Screen. Data for the wt2 strain (AID 169);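 note: 0% = growth of vehicle-treated yeast cultures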; details: S. cerevisiae wt2 strain growth inhibition, stronger effect = higher value
Method in brief: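 Yeast cells were exposed to test compounds, and growth inhibition was measured relative to vehicle-treated controls.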

[13] = NCI Yeast Anticancer Drug Screen. Data for the mlh1 strain (AID 171);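 note: 0% = growth of vehicle-treated control cultures of the same strain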; details: S. cerevisiae mlh1 strain growth inhibition, stronger effect = higher value
Method in brief: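 Yeast carrying a defined genetic alteration in DNA damage repair or cell cycle control were exposed to test compounds. Growth inhibition was measured relative to vehicle-treated controls.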

[14] = NCI Yeast Anticancer Drug Screen. Data for the sgs1 strain (AID 173);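 note: 0% = growth of vehicle-only control cultures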; details: S. cerevisiae sgs1 mutant, stronger effect = higher value
Method in brief: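 Yeast mutant strains carrying defined defects in DNA damage repair or cell cycle control were exposed to test compounds. Growth inhibition was scored against vehicle-treated controls.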

[15] = NCI Yeast Anticancer Drug Screen. Data for the mlh1 rad18 strain (AID 175); details: S. cerevisiae mlh1 rad18 strain growth inhibition, stronger effect = higher value
Method in brief: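 Growth inhibition of the yeast strain was measured after compound exposure and expressed relative to vehicle-treated controls. The strain carries defined defects in DNA damage repair.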

[16] = NCI Yeast Anticancer Drug Screen. Data for the rad18 strain (AID 177); details: S. cerevisiae rad18 mutant growth inhibition, stronger effect = higher value
Method in brief: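 Yeast carrying a defined DNA damage repair alteration were exposed to compounds. Growth inhibition was expressed relative to vehicle-treated controls.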

[17] = at 5.0 µM (retest, dose inferred, filed as 0.5)
[18] = at 50.0 µM (retest, dose inferred, filed as 5.0)

Measured: growth inhibition

CN(C)/C(=N/C(=S)Nc1ccccc1)SCc1ccccc1
active: [5]; [18] 70% | [5]; at 50.0 µM 99.2% | [6]; [18] 76% | [6]; at 50.0 µM 99.7% | [8]; [18] 91% | [8]; at 50.0 µM 99% | [10]; at 50.0 µM 98.8% | [11]; [18] 86% | [11]; at 50.0 µM 99.5% | [15]; [18] 76% | [15]; at 50.0 µM 97.7%
inactive: [1]; at 1.2 µM -3% | [1]; at 3.7 µM -4% | [1]; at 11.0 µM -2% | [1]; at 33.0 µM 6% | [1]; at 100.0 µM 12% | [2]; at 1.2 µM -2% | [2]; at 3.7 µM -3% | [2]; at 11.0 µM 0% | [2]; at 33.0 µM 6% | [2]; at 100.0 µM 6% | [3]; at 1.2 µM 0% | [3]; at 3.7 µM 1% | [3]; at 11.0 µM -5% | [3]; at 33.0 µM 1% | [3]; at 100.0 µM 13% | [4]; at 1.2 µM 1% | [4]; at 3.7 µM 2% | [4]; at 11.0 µM 4% | [4]; at 33.0 µM 11% | [4]; at 100.0 µM 16% | [5]; at 1.2 µM -5% | [5]; at 3.7 µM -5% | [5]; [17] -7% | [5]; at 11.0 µM -7% | [5]; at 33.0 µM 8% | [5]; at 100.0 µM 10% | [6]; at 1.2 µM -5% | [6]; at 3.7 µM -5% | [6]; [17] -1% | [6]; at 11.0 µM -4% | [6]; at 33.0 µM 10% | [6]; at 100.0 µM 16% | [7]; at 1.2 µM -4% | [7]; at 3.7 µM -5% | [7]; at 11.0 µM -2% | [7]; at 33.0 µM 13% | [7]; at 100.0 µM 18% | [8]; [17] 11% | [9]; at 1.2 µM -8% | [9]; at 3.7 µM -11% | [9]; at 11.0 µM -13% | [9]; at 33.0 µM -6% | [9]; at 100.0 µM -1% | [10]; [17] -15% | [10]; [18] 44% | [11]; at 1.2 µM -4% | [11]; at 3.7 µM -2% | [11]; [17] 6% | [11]; at 11.0 µM 3% | [11]; at 33.0 µM 8% | [11]; at 100.0 µM 14% | [12]; at 1.2 µM -2% | [12]; at 3.7 µM -2% | [12]; at 11.0 µM 0% | [12]; at 33.0 µM 11% | [12]; at 100.0 µM 14% | [13]; at 1.2 µM -2% | [13]; at 3.7 µM 0% | [13]; at 11.0 µM 3% | [13]; at 33.0 µM 11% | [13]; at 100.0 µM 20% | [14]; at 1.2 µM -3% | [14]; at 3.7 µM 0% | [14]; at 11.0 µM 7% | [14]; at 33.0 µM 25% | [14]; at 100.0 µM 30% | [15]; [17] -1% | [16]; at 1.2 µM -4% | [16]; at 3.7 µM -1% | [16]; at 11.0 µM 1% | [16]; at 33.0 µM 16% | [16]; at 100.0 µM 24%

CC1(C2CC2)C(C#N)(C#N)C1(C#N)C#N
active: [1]; at 100.0 µM 78% | [5]; [18] 91% | [5]; at 100.0 µM 91% | [6]; at 100.0 µM 84% | [8]; [18] 70% | [11]; [18] 81% | [11]; at 100.0 µM 84% | [13]; at 100.0 µM 84% | [14]; at 100.0 µM 94% | [15]; [18] 89% | [15]; at 50.0 µM 70.9% | [16]; at 100.0 µM 87%
inactive: [1]; at 1.2 µM 2% | [1]; at 3.7 µM 10% | [1]; at 11.0 µM 22% | [1]; at 33.0 µM 45% | [2]; at 1.2 µM -2% | [2]; at 3.7 µM -2% | [2]; at 11.0 µM 5% | [2]; at 33.0 µM 19% | [2]; at 100.0 µM 48% | [3]; at 1.2 µM -1% | [3]; at 3.7 µM 2% | [3]; at 11.0 µM 1% | [3]; at 33.0 µM 9% | [3]; at 100.0 µM 9% | [4]; at 1.2 µM -1% | [4]; at 3.7 µM -2% | [4]; at 11.0 µM 1% | [4]; at 33.0 µM 16% | [4]; at 100.0 µM 63% | [5]; at 1.2 µM -1% | [5]; at 3.7 µM 3% | [5]; [17] -106% | [5]; at 11.0 µM 25% | [5]; at 33.0 µM 66% | [5]; at 50.0 µM 38.1% | [6]; at 1.2 µM 4% | [6]; at 3.7 µM 2% | [6]; [17] -39% | [6]; at 11.0 µM 33% | [6]; at 33.0 µM 36% | [6]; [18] 57% | [6]; at 50.0 µM 41.9% | [7]; at 1.2 µM 4% | [7]; at 3.7 µM 7% | [7]; at 11.0 µM 16% | [7]; at 33.0 µM 29% | [7]; at 100.0 µM 66% | [8]; [17] -48% | [8]; at 50.0 µM 51% | [9]; at 1.2 µM -2% | [9]; at 3.7 µM 8% | [9]; at 11.0 µM 16% | [9]; at 33.0 µM 21% | [9]; at 100.0 µM 53% | [10]; [17] -50% | [10]; [18] 7% | [10]; at 50.0 µM 16.3% | [11]; at 1.2 µM -7% | [11]; at 3.7 µM -2% | [11]; [17] -57% | [11]; at 11.0 µM 19% | [11]; at 33.0 µM 49% | [11]; at 50.0 µM 39.8% | [12]; at 1.2 µM -1% | [12]; at 3.7 µM -2% | [12]; at 11.0 µM -1% | [12]; at 33.0 µM 15% | [12]; at 100.0 µM 69% | [13]; at 1.2 µM 4% | [13]; at 3.7 µM -9% | [13]; at 11.0 µM 9% | [13]; at 33.0 µM 31% | [14]; at 1.2 µM -1% | [14]; at 3.7 µM 6% | [14]; at 11.0 µM 23% | [14]; at 33.0 µM 60% | [15]; [17] -96% | [16]; at 1.2 µM 4% | [16]; at 3.7 µM 9% | [16]; at 11.0 µM 22% | [16]; at 33.0 µM 53%
